Experimental data reported in PubChem BioAssay (Tox21).
Inconclusive results are not listed. The source made the active and inactive calls. Unless noted, calls follow the shape of the full dose curve.

Key:
[1] = Nuclear factor erythroid 2-related factor 2/antioxidant responsive element (Nrf2/ARE) small molecule agonists: qHTS cell viability counter screen in human keratinocytes (AID 1919968; active = well fitted curve in the direction sought with a large enough effect in the repeat runs; an effect the other way counts as inactive or inconclusive; also: nearly all actives have a fitted effect of over 55% in size)
Summary of the method: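 Fluorescence read-out from CellTiter-Fluor after 1 h at 37 C. Wells held HaCaT-derived ARE-luciferase reporter cells (1,500/well) treated 23 h with DMSO-dissolved compounds. Run in the same wells as the luciferase agonist read.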

[2] = Nuclear factor erythroid 2-related factor 2/antioxidant responsive element (Nrf2/ARE) small molecule agonists: luciferase reporter gene qHTS assay in human keratinocytes (AID 1919969); also: nearly all actives have a fitted effect of over 35% in size
[3] = molecular target: Gonadotropin-releasing hormone receptor (Homo sapiens) (UniProt P30968); test: Human gonadotropin-releasing hormone receptor (GnRHR) small molecule agonists, calcium flux assay in GnRHR-HEK293 cells (AID 1920063); also: nearly all actives have a fitted effect of over 35% in size
Summary of the method: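 Calcium-dye fluorescence, Ex/Em=480/540, recorded every 1 sec over 3 min after compound addition to GnRHR-HEK293 cells. Cells had been seeded 18 hours earlier and dye-loaded for 1 hour at 37 C. Fifteen concentrations, triplicates.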

[4] = molecular target: KiSS-1 receptor (Homo sapiens) (UniProt Q969F8); test: Human kisspeptin (KISS1R) small molecule agonists, calcium flux assay in KISS1R-HEK293 cells (AID 1920064; active = well fitted curve in the direction sought with a large enough effect in the repeat runs; an effect the other way counts as inactive or inconclusive)
Summary of the method: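 Calcium flux read-out: kinetic fluorescence at Ex/Em=480/540, 1 s intervals over 3 min, after pin-tool compound addition to dye-loaded KISS1R-HEK293 cells. Fifteen concentrations, triplicates.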

[5] = G protein-coupled receptor (GPCR) small molecule agonists, calcium flux assay: HEK293 wild type cell line counter screen (AID 1920065)
Summary of the method: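 Agonist mode; 18 h seeding at 37 C, 1 h dye load at 37 C; compounds pinned from DMSO, ATP as positive control; kinetic fluorescence 480/540 nm, 3 min, 1 s reads; 15 concentrations, triplicate.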

[6] = p53 small molecule agonists, cell-based qHTS assay with human liver microsomes (AID 1963577);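 also: p53 response element beta-lactamase reporter cells with liver microsomes plus NADPH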
Summary of the method: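 In this qHTS, p53 response-element beta-lactamase cells receive test compound together with a microsome/NADPH activating system (0.5 mg/mL final each) and are incubated 16 h at 37 C before LiveBLAzer fluorescence detection.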

[7] = p53 small molecule agonists, cell-based qHTS assay with rat liver microsomes (AID 1963578)
Summary of the method: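 Agonist mode in p53RE-bla reporter cells, with compounds co-incubated 16 h at 37 C alongside 0.5 mg/mL rat liver microsomes and 0.5 mg/mL NADPH (final), followed by a 2 h LiveBLAzer detection step.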

[8] = p53 small molecule agonists, cell-based qHTS assay with human liver microsomes: qHTS cell viability counter screen (AID 1963579); also: nearly all actives have a fitted effect of over 45% in size
Summary of the method: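 Metabolically activated exposure: compounds, human liver microsomes and NADPH (0.5 mg/mL final apiece) were added to p53RE-bla cells seeded 5 h earlier, left 16 h at 37 C, and then assessed for viability by CellTiter-Glo luminescence.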

[9] = p53 small molecule agonists, cell-based qHTS assay with rat liver microsomes: qHTS cell viability counter screen (AID 1963580); also: nearly all actives have a fitted effect of over 45% in size
Summary of the method: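 Cytotoxicity counter screen: intracellular ATP measured by CellTiter-Glo luminescence in the same wells as the beta-lactamase reporter read, on HCT-116 p53RE-bla cells exposed 16 h at 37 C to compounds with rat liver microsomes and NADPH, each 0.5 mg/mL final.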

[10] = p53 small molecule agonists, cell-based qHTS assay: qHTS cell viability counter screen (AID 1963581); also: nearly all actives have a fitted effect of over 45% in size
Summary of the method: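 Cytotoxicity read-out: ATP-based luminescence (CellTiter-Glo, 30 min RT) measured in the same wells as the p53 reporter assay, HCT-116 p53RE-bla cells, 16 h compound exposure at 37 C.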

[11] = p53 small molecule agonists, cell-based qHTS assay (AID 1963582; active = well fitted activation curve with a large enough effect in the signal ratio in the repeat runs, not every such curve was filed as active; the % refers to the signal ratio)
Summary of the method: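 Fluorescence intensity read-out of a beta-lactamase reporter under a p53 response element. Cells were exposed to DMSO-dissolved compounds for 16 h at 37 C, then developed with FRET substrate for 2 h at RT.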

[12] = molecular target: 5-hydroxytryptamine receptor 2A (Homo sapiens) (UniProt P28223); test: 5-hydroxytryptamine receptor 2A (HTR2A) small molecule antagonists, cell-based qHTS assay (AID 1963586); also: nearly all actives have a fitted effect of over 45% in size
Summary of the method: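 CHO cells stably expressing human HTR2A were plated for 18 h at 37 C, then loaded with calcium dye for 1 h. Compounds were preincubated 5 min at room temperature before DOI (4 nM solution) was added. Kinetic fluorescence was read for 3 min.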

[13] = molecular target: 5-hydroxytryptamine receptor 2A (Homo sapiens) (UniProt P28223); test: 5-hydroxytryptamine receptor 2A (HTR2A) small molecule agonists, cell-based qHTS assay (AID 1963587); also: nearly all actives have a fitted effect of over 30% in size
Summary of the method: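 CHO cells stably expressing human HTR2A, plated 18 h, loaded with calcium dye 1 h at 37 C. Agonist mode: compounds added and intracellular calcium fluorescence recorded kinetically for 2 min at 1 sec intervals.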

[14] = molecular target: Muscarinic acetylcholine receptor M1 (Homo sapiens) (UniProt P11229); test: Cholinergic receptor muscarinic 1 (CHRM1) small molecule antagonists, cell-based qHTS assay (AID 1963588); also: nearly all actives have a fitted effect of over 40% in size
Summary of the method: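 Compounds were tested at 15 concentrations in three independent runs. Dye-loaded CHRM1-CHO cells were exposed 5 min at room temperature before stimulation by acetylcholine added at 50nM. Intracellular calcium was read kinetically on FDSS for 3 min.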

[15] = molecular target: Muscarinic acetylcholine receptor M1 (Homo sapiens) (UniProt P11229); test: Cholinergic receptor muscarinic 1 (CHRM1) small molecule agonists, cell-based qHTS assay (AID 1963589); also: nearly all actives have a fitted effect of over 35% in size
Summary of the method: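 Calcium flux read-out: kinetic fluorescence at 1 sec intervals after pin-tool compound addition to dye-loaded CHRM1-CHO cells (human M1). Agonist mode; 15 concentrations tested in triplicate independent runs.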

[16] = cAMP Responsive Elements (CRE) small molecule antagonists, cell-based qHTS assay (AID 1963591; active = well fitted inhibition curve with a large enough effect in the signal ratio in the repeat runs, not every such curve was filed as active; the % refers to the signal ratio)
Summary of the method: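 HEK293T CRE-bla; 18 h preincubation; compound pin-transfer; NKH477 0.25 uM final, 3 h, 37 C; LiveBLAzer FRET substrate 2 h RT.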

[17] = molecular target: Beta-2 adrenergic receptor (Homo sapiens) (UniProt P07550); test: Adrenergic beta2 receptor (ADRB2) small molecule antagonists, cell-based qHTS assay (AID 1963592); also: series mostly up to about 92 µM; nearly all actives have a fitted effect of over 50% in size
Summary of the method: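 Assay format: CHO-ADRB2 cells, 18-20hr seeding at 37C/5% CO2, then compound plus 1nM isoproterenol agonist mix for 0.5hr RT. Homogeneous time-resolved fluorescence cAMP detection after 1hr, expressed as 665/615 nm ratio.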

[18] = molecular target: D(2) dopamine receptor (Homo sapiens) (UniProt P14416); test: Dopamine D2 receptor (DRD2) small molecule agonists, cell-based qHTS assay (AID 1963594); also: nearly all actives have a fitted effect of over 35% in size
Summary of the method: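 HEK293 cells stably expressing human DRD2, pre-treated with PDE inhibitor Ro20-1724 (0.1 mM final) and compound 10 min at room temperature, then stimulated with NKH477 (200nM […]) for 30 min. cAMP read by HTRF (665/620 nm).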

[19] = molecular target: D(2) dopamine receptor (Homo sapiens) (UniProt P14416); test: Dopamine D2 receptor (DRD2) small molecule antagonists, cell-based qHTS assay (AID 1963595; active = well fitted inhibition curve with a large enough effect in the signal ratio in the repeat runs, with a control signal flat; the % refers to the signal ratio)
Summary of the method: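 Stable D2 receptor HEK293 line, 24 h after seeding. Compound preincubated 10 min, then quinpirole (12 nM) with forskolin analogue NKH477 (200 nM), 30 min, room temperature. Detection by time-resolved FRET of cAMP.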

Measured: Potency

Sequence of KiSS-1 receptor (Homo sapiens) (Q969F8 whole entry, looked up): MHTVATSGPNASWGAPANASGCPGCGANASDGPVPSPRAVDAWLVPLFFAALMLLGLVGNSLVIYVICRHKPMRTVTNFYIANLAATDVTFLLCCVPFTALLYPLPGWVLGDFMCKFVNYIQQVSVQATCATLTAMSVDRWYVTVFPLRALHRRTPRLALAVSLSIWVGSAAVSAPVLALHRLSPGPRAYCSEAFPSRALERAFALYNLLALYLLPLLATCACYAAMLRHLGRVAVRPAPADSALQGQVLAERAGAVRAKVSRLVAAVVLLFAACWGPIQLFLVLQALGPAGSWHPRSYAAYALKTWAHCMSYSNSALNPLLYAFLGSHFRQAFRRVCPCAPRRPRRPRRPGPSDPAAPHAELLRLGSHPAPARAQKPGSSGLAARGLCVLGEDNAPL
Sequence of 5-hydroxytryptamine receptor 2A (Homo sapiens) (P28223 whole entry, looked up): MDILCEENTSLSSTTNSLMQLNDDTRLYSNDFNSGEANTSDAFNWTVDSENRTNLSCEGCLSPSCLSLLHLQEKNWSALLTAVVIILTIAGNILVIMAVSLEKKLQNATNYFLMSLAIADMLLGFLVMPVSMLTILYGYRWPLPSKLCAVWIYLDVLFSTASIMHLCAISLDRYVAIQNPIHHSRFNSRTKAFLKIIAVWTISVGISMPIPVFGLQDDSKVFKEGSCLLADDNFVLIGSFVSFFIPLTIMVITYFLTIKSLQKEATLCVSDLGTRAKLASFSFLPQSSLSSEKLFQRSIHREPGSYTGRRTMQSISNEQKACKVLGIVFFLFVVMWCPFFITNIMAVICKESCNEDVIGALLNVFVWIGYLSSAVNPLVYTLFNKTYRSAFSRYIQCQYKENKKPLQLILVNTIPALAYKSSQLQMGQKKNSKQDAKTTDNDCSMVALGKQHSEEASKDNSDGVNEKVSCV
Sequence of Beta-2 adrenergic receptor (Homo sapiens) (P07550 whole entry, looked up): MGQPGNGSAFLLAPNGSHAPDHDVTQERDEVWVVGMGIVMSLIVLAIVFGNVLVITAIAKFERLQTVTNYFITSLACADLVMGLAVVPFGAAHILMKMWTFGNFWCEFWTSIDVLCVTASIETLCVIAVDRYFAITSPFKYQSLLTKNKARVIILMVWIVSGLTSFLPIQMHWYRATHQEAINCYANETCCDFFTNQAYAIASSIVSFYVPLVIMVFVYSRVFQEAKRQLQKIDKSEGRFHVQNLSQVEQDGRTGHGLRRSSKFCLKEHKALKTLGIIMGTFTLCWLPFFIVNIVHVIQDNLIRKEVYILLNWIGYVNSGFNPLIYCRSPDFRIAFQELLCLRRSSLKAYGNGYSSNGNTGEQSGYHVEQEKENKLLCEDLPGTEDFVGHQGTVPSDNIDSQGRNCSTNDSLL
Sequence of Muscarinic acetylcholine receptor M1 (Homo sapiens) (P11229 whole entry, looked up): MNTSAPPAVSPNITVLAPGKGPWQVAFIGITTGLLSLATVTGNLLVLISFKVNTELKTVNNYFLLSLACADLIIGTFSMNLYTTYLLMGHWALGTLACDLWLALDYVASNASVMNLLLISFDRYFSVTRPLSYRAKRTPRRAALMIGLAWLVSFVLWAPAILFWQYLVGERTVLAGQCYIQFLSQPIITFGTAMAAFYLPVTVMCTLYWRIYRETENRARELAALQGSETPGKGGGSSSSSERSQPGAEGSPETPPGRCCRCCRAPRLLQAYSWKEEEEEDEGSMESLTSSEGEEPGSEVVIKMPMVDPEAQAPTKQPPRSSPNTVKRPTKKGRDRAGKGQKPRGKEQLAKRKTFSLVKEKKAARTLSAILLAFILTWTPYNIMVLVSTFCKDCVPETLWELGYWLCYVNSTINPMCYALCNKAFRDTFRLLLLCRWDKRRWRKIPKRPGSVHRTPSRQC
Sequence of Gonadotropin-releasing hormone receptor (Homo sapiens) (P30968 whole entry, looked up): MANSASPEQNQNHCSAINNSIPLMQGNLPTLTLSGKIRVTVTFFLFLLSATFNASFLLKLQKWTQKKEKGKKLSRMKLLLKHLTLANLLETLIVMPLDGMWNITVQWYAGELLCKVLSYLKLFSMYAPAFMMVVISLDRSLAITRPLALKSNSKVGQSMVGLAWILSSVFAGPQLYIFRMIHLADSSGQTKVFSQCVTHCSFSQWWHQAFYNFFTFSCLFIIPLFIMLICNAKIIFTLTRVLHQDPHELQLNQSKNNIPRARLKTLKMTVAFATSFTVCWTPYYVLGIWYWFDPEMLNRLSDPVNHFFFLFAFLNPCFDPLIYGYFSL
Sequence of D(2) dopamine receptor (Homo sapiens) (P14416 whole entry, looked up): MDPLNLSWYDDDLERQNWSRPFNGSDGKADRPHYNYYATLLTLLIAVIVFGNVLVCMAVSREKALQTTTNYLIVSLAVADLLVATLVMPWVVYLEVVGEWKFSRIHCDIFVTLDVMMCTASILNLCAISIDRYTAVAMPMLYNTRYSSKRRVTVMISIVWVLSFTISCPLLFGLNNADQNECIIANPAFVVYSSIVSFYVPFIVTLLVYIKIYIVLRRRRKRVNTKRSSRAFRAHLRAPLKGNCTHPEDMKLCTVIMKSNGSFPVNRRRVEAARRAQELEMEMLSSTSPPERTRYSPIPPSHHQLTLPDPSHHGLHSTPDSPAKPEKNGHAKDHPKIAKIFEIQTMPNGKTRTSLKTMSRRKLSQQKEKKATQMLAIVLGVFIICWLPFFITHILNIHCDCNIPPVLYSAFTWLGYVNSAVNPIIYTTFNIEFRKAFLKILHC

Cc1cccc([N+](=O)[O-])c1C(=O)O
inactive: all assays above

CCn1ccnc1CC1COc2ccccc2O1 (configuration not stated)
not listed: [18]
inactive: all other assays above

CCCCC(CC)COC(=O)COc1ccc(Cl)cc1Cl (configuration not stated)
not listed: [19]
inactive: all other assays above

CC1=CC(=O)CC(C)(C)C1(O)/C=C/C(C)=C\C(=O)O (configuration not stated)
not listed: [16]
inactive: all other assays above

O=C(CCCCC(=O)Nc1c(I)cc(I)c(C(=O)O)c1I)Nc1c(I)cc(I)c(C(=O)O)c1I
not listed: [16]
inactive: all other assays above

BrCCCCCBr
not listed: [19]
inactive: all other assays above

COc1ccc(-c2coc3cc(O)ccc3c2=O)cc1
not listed: [16]
inactive: all other assays above
